Assay: DUSP6 inhibitors restoring Erk phosphorylation by chemical complementation, primary imaging in DUSP6-transfected HeLa (AID 609)
Details: HeLa MKP-3 transfected, phospho-Erk imaging KS statistic; measured here: nuclear pErk red intensity z-score; at 10 µM; stronger effect = higher value; cells stimulated with TPA for 15 min

Question: With `O=C(c1ccc(=O)oc1)N1CCN(c2ccc(F)cc2)CC1` as the molecule, how does the z-score read?
Answer: Its z-score is 0.228.

Question: Which z-score does the source give for `CC(C)(C)C1=Nn2c(nnc2-c2ccco2)SC1` here?
Answer: The z-score was -0.139.

Question: For `COc1cc(OC)cc(C(=O)N2CCC(N3CCCCCC3)CC2)c1`, which z-score is on record?
Answer: Its z-score is -0.585.

Question: Which z-score does the source give for `COc1cc(=O)n2c(-c3ccccc3)csc2n1` here?
Answer: Its z-score is 0.777.

Question: For `COc1ccccc1OCC(=O)Nc1ccc(S(=O)(=O)Nc2cc(C)nc(C)n2)cc1`, which z-score is on record?
Answer: Its z-score is -0.662.

Question: For `COCCCNC(=O)c1c(N)n(/N=C/c2cccs2)c2nc3ccccc3nc12`, which z-score is on record?
Answer: The z-score was -0.0865.

Question: For `CCOC(=O)CNS(=O)(=O)c1cc(-c2nn(C)c(=O)c3ccccc23)ccc1C`, which z-score is on record?
Answer: The z-score was -0.809.

Question: For `N#CC1=C(SCc2ccccc2)NC2=C(C(=O)CCC2)C1c1ccc2c(c1)OCO2` (centres undefined), which z-score is on record?
Answer: The z-score was -1.35.

Question: Which z-score does the source give for `CCOC(=O)c1[nH]c2cc3c(cc2c1NC(=O)CN1CCc2ccccc2C1)OCO3` here?
Answer: The z-score was -0.654.

Question: Which z-score does the source give for `CCOC(=O)c1ccc(NC(=O)CCC(CC)C(=O)O)cc1` (centres undefined) here?
Answer: Its z-score is -0.382.

Question: Which z-score does the source give for `CCOC(=O)CSc1nc2ccccc2c(=O)n1C` here?
Answer: Its z-score is 1.83.

Question: Which z-score does the source give for `CC(O)Cn1ccccc1=N` (centres undefined) here?
Answer: The z-score was 0.0768.

Question: Which z-score does the source give for `CC1CN(C2CCN(S(=O)(=O)Cc3ccccc3)CC2)CC(C)O1` (centres undefined) here?
Answer: The z-score was 0.176.

Question: With `CN1CCN(c2ncnc3c2[nH]c2ccc(F)cc23)CC1` as the molecule, how does the z-score read?
Answer: Its z-score is -0.525.

Question: With `COc1cc(-c2nn3c(C4CCCCC4)nnc3s2)cc(OC)c1OC` as the molecule, how does the z-score read?
Answer: The z-score was 1.4.

Question: For `O=C1OC(Nc2ccc(Br)cn2)c2ccccc21` (centres undefined), which z-score is on record?
Answer: Its z-score is 0.497.

Question: With `Cc1nnc2n(Cc3ccccc3)c(=O)c3c4c(sc3n12)CN(Cc1ccccc1)CC4` as the molecule, how does the z-score read?
Answer: The z-score was 0.467.

Question: Which z-score does the source give for `O=C(O)C(Cc1c[nH]c2ccccc12)NS(=O)(=O)c1cccc2nsnc12` (centres undefined) here?
Answer: Its z-score is 0.46.

Question: Which z-score does the source give for `Cc1ccc(C(=O)C2=C(O)C(=O)N(c3ncccn3)C2c2ccc(Cl)cc2)o1` (centres undefined) here?
Answer: Its z-score is 0.195.

— PubChem BioAssay
